Results from publication PMC4336329 (PLoS ONE, 2015).
Out of some 310,000 compounds screened, about 14,000 (4.5%) showed an effect of 50% or more. Effects have a minus sign here. The entries come from a sample that favours strong results as a whole.

Biological target: human ether-à-go-go-related gene (hERG) potassium channel (human, UniProt Q12809)
Assay: primary screen, population patch clamp on CHO cells stably expressing hERG; higher = less effect of the substance
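Further: peak tail current of the secondary pulse compared with the same well before compound.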

Sequence of human ether-à-go-go-related gene (hERG) potassium channel (Q12809 whole entry, looked up): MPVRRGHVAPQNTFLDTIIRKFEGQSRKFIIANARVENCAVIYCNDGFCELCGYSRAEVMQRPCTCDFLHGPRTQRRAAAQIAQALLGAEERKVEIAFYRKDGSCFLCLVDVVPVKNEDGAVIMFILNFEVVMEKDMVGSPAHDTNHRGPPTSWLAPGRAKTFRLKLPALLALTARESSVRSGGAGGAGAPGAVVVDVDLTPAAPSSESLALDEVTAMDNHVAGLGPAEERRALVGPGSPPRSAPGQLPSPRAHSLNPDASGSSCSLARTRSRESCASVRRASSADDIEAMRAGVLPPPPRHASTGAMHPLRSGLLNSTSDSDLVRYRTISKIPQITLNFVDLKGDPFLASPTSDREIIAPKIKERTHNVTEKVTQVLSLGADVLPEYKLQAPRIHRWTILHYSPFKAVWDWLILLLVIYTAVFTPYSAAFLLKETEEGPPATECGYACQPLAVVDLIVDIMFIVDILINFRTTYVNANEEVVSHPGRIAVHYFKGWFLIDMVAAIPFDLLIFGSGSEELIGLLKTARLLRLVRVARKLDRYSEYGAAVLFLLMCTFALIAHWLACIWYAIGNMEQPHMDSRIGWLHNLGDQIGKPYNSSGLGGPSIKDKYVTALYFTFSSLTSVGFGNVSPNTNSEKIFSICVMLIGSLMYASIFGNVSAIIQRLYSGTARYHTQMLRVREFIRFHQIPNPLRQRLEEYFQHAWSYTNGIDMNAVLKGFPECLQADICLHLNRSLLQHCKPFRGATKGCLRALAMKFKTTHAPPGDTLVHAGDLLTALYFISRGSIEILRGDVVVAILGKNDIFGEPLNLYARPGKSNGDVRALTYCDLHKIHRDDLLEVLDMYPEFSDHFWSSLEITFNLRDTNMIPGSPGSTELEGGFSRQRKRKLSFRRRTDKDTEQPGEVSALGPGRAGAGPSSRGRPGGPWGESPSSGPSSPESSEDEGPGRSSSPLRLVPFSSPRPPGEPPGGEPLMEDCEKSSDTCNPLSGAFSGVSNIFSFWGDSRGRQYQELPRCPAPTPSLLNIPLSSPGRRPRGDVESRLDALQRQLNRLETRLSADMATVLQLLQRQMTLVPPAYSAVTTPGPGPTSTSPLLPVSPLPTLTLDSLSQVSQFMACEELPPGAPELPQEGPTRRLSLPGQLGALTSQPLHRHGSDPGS

Structure (SMILES) | hERG current change (%, negative = inhibition) at 10uM [%]
Cc1ccc(C2=NN(CC(=O)NCCN(CC(C)C)CC(C)C)C(=O)CC2)cc1 | -50.2
COCCNC(=O)Cn1cc(/C=C2\C(=O)NC(=O)N(c3ccccc3F)C2=O)c2ccccc21 | 17
CCOC(=O)C1CCCN(C(=O)CSc2nccn2C)C1 (stereo not drawn) | -0.344
CCOC(=O)C[N+](C)(C)CCOC1CC2CCC1(C)C2(C)C.[Cl-] (stereo not drawn) | 10.3
CCOCc1nnc(NC(=O)c2cc(C(=O)OC)cc([N+](=O)[O-])c2)s1 | 21.3
Cc1nnc(SCCN2CCOCC2)n1-c1cccc(Cl)c1.O=C(O)C(=O)O | -4.95
C=CCNC(=S)N1CCN(CCN=Cc2c(C)[nH]n(-c3ccc([N+](=O)[O-])cc3)c2=O)CC1 | -72.1
CCOC(=O)C1C(=O)NC(N2CCN(c3ccccc3)CC2)=NC1c1ccco1 (stereo not drawn) | -5.81
O=C(c1ccccc1)c1ccc(N2CCN(C(=O)c3cccc(F)c3F)CC2)c(F)c1 | -37.9
CN1CCN(c2nc3c(c(=O)[nH]c(=O)n3C)n2Cc2ccc(Cl)cc2)CC1 | -15.5
Cc1nc2cc(CO)ccc2s1 | 9.23
COc1ccc(N2C3=[N+](CC2(C)O)c2ccccc2CC3)cc1.[Br-] (stereo not drawn) | -44.3
COC(=O)c1c(N(S(C)(=O)=O)S(C)(=O)=O)sc2c1CCN(c1ncc(C(F)(F)F)cc1Cl)C2 | 13
Cc1cc(C)cc(NC(=O)COC(=O)Cn2cnc3c2c(=O)n(C)c(=O)n3C)c1 | -41.1
Cc1ccc(-c2cc(-c3cccs3)[nH]n2)c(O)c1 | 1.75
CCN1CCN(C(=O)/C=C/c2ccc(F)cc2)CC1 | -43.2
COC(=O)CN1C(c2cccc(Cl)c2)=Nc2ccc(Cl)cc2C1c1ccccc1 (stereo not drawn) | 1.61
CC(C)(C)c1[nH]nc2c1C(C1C=CCCC1)C(C#N)=C(N)O2 (stereo not drawn) | -11
O=C(Nc1ccnn1C1CCN(Cc2ccc(OC(F)F)cc2)CC1)C1CCCC1 | -75.3
C=CCn1c(NCc2ccc(OC)cc2)nc2ccccc21 | -17.2
CC(C)c1ccc(C(=O)NCCCN2CCOCC2)cc1 | -5.2
O=C(c1ccccc1)N1CCN(C(=S)NCc2ccc3c(c2)OCO3)CC1 | -59.4

Structure (SMILES) | hERG current change (%, negative = inhibition) at 10uM [%]
CN(CC(=O)Nc1cccc(F)c1)C(=O)CCNC(=O)c1ccco1 | 16.7
Cc1ccc(S(=O)(=O)NNC(=O)Cc2cccn2C)cc1 | 11.2
COc1ccccc1C(=O)Nc1cccc2nc(C)ccc12 | 8
COc1ccc(Oc2ncnc3sccc23)cc1 | 1.8
CCN(CC(=O)NCc1cccs1)S(=O)(=O)c1ccccc1Cl | -11.3
Cc1c(C(=O)N2CCCCC2)c(S(=O)(=O)N2CCN(c3ccc(Cl)cc3)CC2)c(C)n1C | -55.7
O=C(NCC(=O)N(CCN1CCOCC1)C(C(=O)NC1CCCC1)c1cccs1)c1ccco1 (stereo not drawn) | -0.929
Cc1cccc(OCCNc2cc(N3CCOCC3)ccc2[N+](=O)[O-])c1 | -12.8
CC1=C(C(=O)OCC2CCCO2)C(c2ccccc2OC(C)C)C2=C(CC(c3ccco3)CC2=O)N1 (stereo not drawn) | -57.8
COc1cc2ccccc2cc1C(=O)N(CCN(C)C)c1nc2ccc(C)cc2s1.Cl | -11.2
Cc1cccc(-c2n[nH]c(=S)n2Cc2ccccc2)c1 | -2.87
CC(=O)c1ccccc1NS(=O)(=O)c1ccc2c(c1)CC(=O)N2 | 2.66
CCCS(=O)(=O)N1CCCC(C(=O)NCCN(C)Cc2ccccc2)C1 (stereo not drawn) | -8.41
Cc1c(C(=O)N(C)CCCCN2CCOCC2)oc2c(F)cccc12 | 4.14
CN1CCN(C(=O)c2ccc3nc(-c4ccccc4)c(-c4ccccc4)nc3c2)CC1 | 6.03
O=C(c1ccc(F)cc1)C1CCN(C(=O)c2ccc(F)cc2)CC1 | -22.7
O=[N+]([O-])c1ccccc1S(=O)(=O)NCc1ccc(F)cc1 | 7.19
Cc1ccc(NC(=O)N2CCN(C/C=C/c3ccccc3)CC2)cc1 | -44.6
Cn1c(CN2CCCCC2)nc2cc(NC(=O)c3ccccc3Cl)ccc21 | -8.74
CCN(Cc1ccccc1)C(=O)Cn1cnc2c1c(=O)n(C)c(=O)n2C | -16.1
COc1cccc(C2CCCN2Cc2nc(-c3sccc3C)oc2C)c1 (stereo not drawn) | 20.6
CCN1CCCC1CNC(=O)c1cc2c(-c3cccc(OC)c3)nn(C)c2s1 (stereo not drawn) | -46.3

Structure (SMILES) | hERG current change (%, negative = inhibition) at 10uM [%]
O=C(NC1CCCN(Cc2ccc(Cl)cc2)C1)c1c(F)cccc1F (stereo not drawn) | -15.7
CCN1CCN(c2ccc(NC(=O)C(C)C)cc2Cl)CC1 | -20
CCCN1CCC(N2CCN(c3ccc([N+](=O)[O-])cc3)CC2)CC1 | -74.3
CCC(=O)c1cc(F)c(N2CCN(C(=O)Cc3ccccc3)CC2)cc1C | -58.9
O=C(CCCNS(=O)(=O)c1cccc2nsnc12)NCCc1ccccc1 | 5.61
CC(C)C(=O)N1CCN(c2nc(-c3ccc(Cl)cc3)cs2)CC1 | -82.5
Cc1ccc(OCCn2c(=O)n(C)c3ccccc32)cc1 | -1.88
CN(C)S(=O)(=O)c1ccc(Cl)c(NC(=O)COC(=O)/C=C/c2ccc3ccccc3n2)c1 | 1.53
COc1ccc2nc(Sc3c([N+](=O)[O-])nc(C)n3Cc3ccccc3)[nH]c2c1 | -12.7
CO/N=C/c1ccc(N2CCN(C(=O)c3ccc(Cl)cc3Cl)CC2)c([N+](=O)[O-])c1 | -53.1
N#Cc1ccccc1NC(=O)CSC1=Nc2ccccc2C2CC=NN12 (stereo not drawn) | 1.95
CCOC(=O)c1ccc2c(c1)n(CC)c(/C=C/N(C)c1ccccc1)[n+]2CC.[I-] | -74.3
COc1ccccc1COCC(O)CN(Cc1ccco1)Cc1ccccc1O (stereo not drawn) | -27
Cc1onc(-c2ccccc2)c1C(=O)NCC(O)c1ccccc1 (stereo not drawn) | 5
COc1ccc(S(=O)(=O)NC(CC(=O)N2CCC3(CC2)OCCO3)C(C)C)cc1 (stereo not drawn) | 10.9
O=C(CSc1nc2ccccc2o1)NC(=O)NCc1ccccc1 | 8.99
CCOC(=O)C1CCN(CC(C)(C)NS(=O)(=O)c2ccccc2)CC1 | 11.5
CCOC(=O)N1CCC(N2C(=O)c3ccccc3C2Nc2ccc(S(=O)(=O)N(CC)CC)cc2)CC1 (stereo not drawn) | -62.6
Cc1cccc(C(=O)N2CCCC(CCC(=O)N3CCN(c4ccccn4)CC3)C2)c1 (stereo not drawn) | -74.5
COc1ccc(C(=O)/C=C/Nc2ccc(S(=O)(=O)Nc3cc(OC)nc(OC)n3)cc2)c(OC)c1 | 19.4
COc1ccccc1-c1coc2c(CN3CCOCC3)c(O)ccc2c1=O | 8.17
CCOc1ccccc1C(=O)NCc1ccc2c(c1)OCO2 | -12.1

Structure (SMILES) | hERG current change (%, negative = inhibition) at 10uM [%]
Cc1ccc(CSCCNC(=O)CSCc2ccc([N+](=O)[O-])cc2)cc1 | -71.4
Cc1nc(-c2ccc(NC(=O)c3ccc(Br)o3)cc2)cs1 | 4.44
Cc1cc(C(=O)Nc2ccccc2Cl)c2ccccc2n1 | -2.16
COc1cc(CC(NC(C)=O)C(=O)NC2CCN(S(=O)(=O)c3ccc(NC(C)=O)cc3)CC2)cc(OC)c1 (stereo not drawn) | 21.7
O=C(CCCNC(=O)c1ccc(Cl)cc1)Nc1ccccc1F | 7
CC(C)(Oc1ccc(Cl)cc1)C(=O)NCCCn1ccnc1 | -21.2
CCN(c1ccccc1)S(=O)(=O)c1ccc(C(=O)NCCc2ccc(S(N)(=O)=O)cc2)cc1 | 5.49
COc1ccc(CCNC(=O)c2nc3ncccn3n2)cc1OC | 18.6
CC(C)C(OC(=O)c1nsc(Cl)c1Cl)C(=O)NC1CCCCC1 (stereo not drawn) | -17.7
CC(Sc1cnc2ccccc2n1)C(=O)O (stereo not drawn) | 15.9
Cc1ccc(NC(=O)CN(C)C(=O)c2ccc3[nH]c4c(c3c2)CC(C)CC4)cc1 (stereo not drawn) | 8.58
COc1ccccc1NC(=O)c1ccccc1NC(=O)c1cc(Cl)ccc1NC(=O)c1ccco1 | 2.97
Br.COc1ccc(C2=CSC3=NCCN23)cc1Br | -50.7
COCC(C)n1c(C)cc(C(=O)CSc2cc(C)c3ccccc3n2)c1C (stereo not drawn) | 4.64
CC(=O)c1ccc(N2CCN(S(=O)(=O)c3c(C(=O)N4CCCCC4)c(C)n(C)c3C)CC2)cc1 | -2.75
CCOC(=O)c1ccc(NC(=S)N(CCCN2CCCCC2)Cc2ccco2)cc1 | -72.7
Clc1nc(-c2ccccc2)ncc1Oc1ccccc1 | 14.6
CCn1ccnc1CN(C)Cc1c(C(=O)N2C[C@@H](C)O[C@@H](C)C2)nc2ccc(Cl)cn12 | 11.6
CC1CCCN(C(=O)CN2C(=O)C(C)Oc3ccccc32)C1 (stereo not drawn) | 8.2
O=C(NC(Cc1ccccc1)c1ccc2c(c1)OCCCO2)c1ccc(F)cc1 (stereo not drawn) | 8.05
Cc1ccc(NC(=O)C2CSC3(C)CCC(=O)N23)cc1S(=O)(=O)N1CCCCCC1 (stereo not drawn) | -55.4
